# Experimental data taken from the OligoGym collection.
# Target: HEPH
# Experiment: pooled miR-30 sensor sort-seq; sequence = guide strand
# Details: shRNA
# Further: reference of the scale not given here.
row,Sequence,sensor-assay potency score (higher = more potent)
1,TATAGTAGATTCTTGCAGCTTG,0.849
2,TATGTCACTGTCCAGAGGCTGG,-1.3
3,TGATATAGTAGATTCTTGCAGC,-0.0504

# Target: HERC1
# Experiment: as above
# Details: shRNA
row,Sequence,sensor-assay potency score (higher = more potent)
1,TATTCATGTAAAACTGTCCTTT,-0.17
2,TAACAGAATGGACATCTGCTGA,-0.647
3,TTATGTTCTTATAACATCTATG,-0.965
4,TAGTTGTCCATGTCGATTGAGC,-0.739
5,TTCTGCACTAGTCACATTGGTC,-0.675
6,TTCATAGGCATACTGCTCCTGA,-0.419
7,TTTCTGTAGTGAACATAGCAGT,-0.617
8,TATTGTAACCCACTTCTGCGGT,-0.596
9,TAGTGGTTGAGAAACATTCTAA,-0.582
10,TTCTCCAACCAGCTTAACCTTC,-1.11
11,TAACAGACACATCCTTTCGATA,-0.966
12,TTGTCCATGTCGATTGAGCGGC,-0.831

# Target: HERC3
# Experiment: as above
# Details: shRNA
row,Sequence,sensor-assay potency score (higher = more potent)
1,TTATCTAGTACTTTGCTGGGGT,0.669
2,TTGTGCTCTACAAAACACGTGT,0.203
3,TACATTGAGTAACTTCTTGTAG,0.402
4,TAGCTTTCTCGGCAGATCGTGA,-0.772
5,ATAATATCTGAACAACACCATT,-1.67
6,TTTACATTGAGTAACTTCTTGT,-0.154
7,TACTTTGCCACCACACACCTTT,0.0362
8,TTGAACTATATGCACACACATA,-1.08
9,TTCAGCTTTTGTATTAACCTGG,0.299
10,TAACTTCTCAAATAACACCCTA,-0.57
11,TATCTGAACAACACCATTGATT,-0.697

# Target: HES7
# Experiment: as above
# Details: shRNA
row,Sequence,sensor-assay potency score (higher = more potent)
1,TTCGCTCCCTCAAGTAGCCCAC,-0.598
2,TTGGGCGCCCCGTCTTGTCTGT,-1.06
3,TCCGCTTTCTCCAGCTTCGGGT,-1.29
4,AGCGGCTTGAGCATCTTGGGGC,-0.755
5,AAACCGGACAAGTAGCAGCTGG,-0.705
6,TTTGGGGCGCAGATAGCCGTGC,-0.737
7,TTCCGGAGGTTCTGGTCCCGGG,-1.41
8,TATCTCCGCTTTCTCCAGCTTC,-1.2
9,TTTCTCCAGCTTCGGGTTCCGG,-1.22
10,AACCGGACAAGTAGCAGCTGGC,-1.06
11,AAGCGAAGCAGGCACTCGCGGA,-1.48
12,ATATAGACCACATCTCACCCGC,-0.0228
